# Experimental data reported in PMC7862700, “An all-to-all approach to the identification of sequence-specific readers for epigenetic DNA modifications on cytosine”.
# What was measured:
# Test in all cases: DAPPL (digital affinity profiling via proximity ligation, sequencing); 10 mM Tris-HCl pH 7.5, 50 mM NaCl, 1 mM DTT, 4% glycerol, room temperature, 30 min; GST-TFs on glutathione beads, 16-mer random dsDNA library, 0.1% formaldehyde crosslink after washing; high values mean tight binding
# FEV = target: T1, FEV (Homo sapiens, UniProt Q99581 1-238); details: protein: recombinant; tags: N-terminal GST; dsDNA, one strand shown
# T1 sequence: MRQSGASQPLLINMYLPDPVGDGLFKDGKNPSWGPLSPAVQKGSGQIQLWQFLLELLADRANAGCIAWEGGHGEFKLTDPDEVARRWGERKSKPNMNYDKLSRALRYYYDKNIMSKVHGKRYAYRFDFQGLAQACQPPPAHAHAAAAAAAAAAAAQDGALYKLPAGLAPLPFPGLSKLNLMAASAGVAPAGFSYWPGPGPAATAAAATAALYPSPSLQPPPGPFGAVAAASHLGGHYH
# How it was run: (§1)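 The binding signal reported is, for every hexamer, its read frequency for a factor over its read frequency for the tag-only sample. Reads came from pools of yeast-expressed, GST-fused human transcription factors on glutathione beads, barcoded with DNA and mixed with that sample, which were incubated with 200 nmole of a random double-stranded 16-mer DNA library in Tris/NaCl/DTT/glycerol buffer at room temperature for 30 min. After washing, the pools were crosslinked with 0.1% formaldehyde, proximity-ligated with BsaI/T4 ligase for 1 h at 37 °C, PCR-amplified and sequenced on an Illumina NextSeq500.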
# ETV5 = ETV5 (Homo sapiens, UniProt P41161 1-510); details: protein: recombinant; tags: N-terminal GST; dsDNA, one strand shown
# How it was run: as §1
# HSF1 = HSF1 (Homo sapiens, UniProt Q00613 1-529); details: protein: recombinant; tags: N-terminal GST; chain copies: 3; dsDNA, one strand shown
# How it was run: as §1
# SPIC = target: T2, SPIC (Homo sapiens, UniProt Q8N5J4 1-248); details: protein: recombinant; tags: N-terminal GST; dsDNA, one strand shown
# T2 sequence: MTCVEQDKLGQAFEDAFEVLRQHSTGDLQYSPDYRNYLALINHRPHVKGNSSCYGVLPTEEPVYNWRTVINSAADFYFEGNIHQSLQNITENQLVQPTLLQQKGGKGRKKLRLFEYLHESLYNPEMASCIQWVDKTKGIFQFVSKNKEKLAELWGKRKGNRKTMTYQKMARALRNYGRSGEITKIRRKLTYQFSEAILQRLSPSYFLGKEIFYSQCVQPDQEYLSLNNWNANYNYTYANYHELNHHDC
# How it was run: as §1
# ELF4 = ELF4 (Homo sapiens, UniProt Q99607 1-663); details: protein: recombinant; tags: N-terminal GST; dsDNA, one strand shown
# How it was run: as §1
# ELK4 = target: T3, ELK4 (Homo sapiens, UniProt P28324-2 1-405); details: protein: recombinant; tags: N-terminal GST; dsDNA, one strand shown
# T3 sequence: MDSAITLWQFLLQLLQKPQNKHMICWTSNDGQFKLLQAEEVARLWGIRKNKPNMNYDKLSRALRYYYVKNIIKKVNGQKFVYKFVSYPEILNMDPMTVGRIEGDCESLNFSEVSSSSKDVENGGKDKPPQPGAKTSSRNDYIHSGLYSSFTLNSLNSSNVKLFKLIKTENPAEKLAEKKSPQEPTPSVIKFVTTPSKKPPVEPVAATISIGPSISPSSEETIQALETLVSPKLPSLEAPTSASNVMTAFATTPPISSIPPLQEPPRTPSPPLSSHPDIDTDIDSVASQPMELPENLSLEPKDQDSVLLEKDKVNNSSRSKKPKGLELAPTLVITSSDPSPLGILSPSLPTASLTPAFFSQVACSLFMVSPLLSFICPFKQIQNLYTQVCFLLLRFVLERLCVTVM
# How it was run: as §1
# ETV2 = target: T4, ETV2 (Homo sapiens, UniProt O00321 1-342); details: protein: recombinant; tags: N-terminal GST; dsDNA, one strand shown
# T4 sequence: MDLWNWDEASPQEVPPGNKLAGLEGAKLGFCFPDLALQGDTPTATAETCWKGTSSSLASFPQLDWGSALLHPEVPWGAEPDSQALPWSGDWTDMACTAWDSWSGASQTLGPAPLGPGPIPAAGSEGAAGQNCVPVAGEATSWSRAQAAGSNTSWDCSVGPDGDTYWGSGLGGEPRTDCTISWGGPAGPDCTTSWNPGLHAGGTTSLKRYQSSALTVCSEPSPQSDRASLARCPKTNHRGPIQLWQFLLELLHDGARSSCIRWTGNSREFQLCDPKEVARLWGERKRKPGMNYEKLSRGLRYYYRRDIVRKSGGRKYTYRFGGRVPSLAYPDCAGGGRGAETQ
# How it was run: as §1
# ELF3 = target: T5, ELF3 (Homo sapiens, UniProt P78545 1-371); details: protein: recombinant; tags: N-terminal GST; dsDNA, one strand shown
# T5 sequence: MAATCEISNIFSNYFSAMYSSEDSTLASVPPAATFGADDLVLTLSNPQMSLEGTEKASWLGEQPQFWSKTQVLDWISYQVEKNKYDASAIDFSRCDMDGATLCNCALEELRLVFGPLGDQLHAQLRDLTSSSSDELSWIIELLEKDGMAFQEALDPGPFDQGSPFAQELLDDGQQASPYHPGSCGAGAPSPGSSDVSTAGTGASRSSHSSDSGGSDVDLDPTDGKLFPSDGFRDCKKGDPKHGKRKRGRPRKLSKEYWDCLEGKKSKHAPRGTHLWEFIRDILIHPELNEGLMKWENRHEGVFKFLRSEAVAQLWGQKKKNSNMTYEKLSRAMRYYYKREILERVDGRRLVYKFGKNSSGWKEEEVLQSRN
# How it was run: as §1
# CRX = CRX (Homo sapiens, UniProt O43186 1-299); details: protein: recombinant; tags: N-terminal GST; dsDNA, one strand shown
# How it was run: as §1
# ETV1 = ETV1 (Homo sapiens, UniProt P50549 1-477); details: protein: recombinant; tags: N-terminal GST; dsDNA, one strand shown
# How it was run: as §1
# Sequence of ETV1 (P50549 whole entry): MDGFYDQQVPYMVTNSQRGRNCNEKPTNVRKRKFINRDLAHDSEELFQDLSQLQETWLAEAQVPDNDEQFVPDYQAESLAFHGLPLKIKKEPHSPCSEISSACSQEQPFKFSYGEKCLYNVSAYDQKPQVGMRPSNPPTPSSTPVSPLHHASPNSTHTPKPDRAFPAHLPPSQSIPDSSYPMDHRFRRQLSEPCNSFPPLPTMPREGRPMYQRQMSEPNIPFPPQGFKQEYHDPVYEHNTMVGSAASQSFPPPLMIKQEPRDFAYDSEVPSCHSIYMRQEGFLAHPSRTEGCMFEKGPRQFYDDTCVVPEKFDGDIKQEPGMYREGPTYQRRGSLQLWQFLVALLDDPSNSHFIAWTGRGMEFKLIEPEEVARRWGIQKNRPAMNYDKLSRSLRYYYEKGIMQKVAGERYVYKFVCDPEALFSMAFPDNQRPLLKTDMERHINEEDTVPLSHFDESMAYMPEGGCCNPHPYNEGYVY
# Sequence of CRX (O43186 whole entry): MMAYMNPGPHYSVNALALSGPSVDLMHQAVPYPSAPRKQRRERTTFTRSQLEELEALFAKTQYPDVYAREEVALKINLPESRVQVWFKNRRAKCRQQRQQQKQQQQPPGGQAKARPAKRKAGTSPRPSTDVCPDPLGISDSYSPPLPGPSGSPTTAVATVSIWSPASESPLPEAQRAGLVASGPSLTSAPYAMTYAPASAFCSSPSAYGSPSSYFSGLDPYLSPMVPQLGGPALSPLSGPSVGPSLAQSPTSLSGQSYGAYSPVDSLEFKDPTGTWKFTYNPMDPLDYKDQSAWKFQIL
# Sequence of ETV5 (P41161 whole entry): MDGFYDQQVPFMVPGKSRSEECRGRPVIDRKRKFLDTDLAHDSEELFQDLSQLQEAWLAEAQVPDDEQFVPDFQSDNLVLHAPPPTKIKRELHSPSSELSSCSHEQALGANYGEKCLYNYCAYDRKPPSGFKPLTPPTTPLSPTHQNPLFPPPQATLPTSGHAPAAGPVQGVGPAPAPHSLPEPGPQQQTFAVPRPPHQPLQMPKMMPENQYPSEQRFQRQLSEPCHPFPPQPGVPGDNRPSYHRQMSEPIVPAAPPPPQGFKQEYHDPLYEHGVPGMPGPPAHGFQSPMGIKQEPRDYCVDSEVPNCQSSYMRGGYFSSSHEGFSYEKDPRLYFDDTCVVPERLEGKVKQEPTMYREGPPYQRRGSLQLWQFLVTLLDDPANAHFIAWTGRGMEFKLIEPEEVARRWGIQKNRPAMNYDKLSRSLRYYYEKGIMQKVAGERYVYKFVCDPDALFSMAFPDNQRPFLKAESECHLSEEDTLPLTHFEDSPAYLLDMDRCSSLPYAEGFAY
# Sequence of HSF1 (Q00613 whole entry): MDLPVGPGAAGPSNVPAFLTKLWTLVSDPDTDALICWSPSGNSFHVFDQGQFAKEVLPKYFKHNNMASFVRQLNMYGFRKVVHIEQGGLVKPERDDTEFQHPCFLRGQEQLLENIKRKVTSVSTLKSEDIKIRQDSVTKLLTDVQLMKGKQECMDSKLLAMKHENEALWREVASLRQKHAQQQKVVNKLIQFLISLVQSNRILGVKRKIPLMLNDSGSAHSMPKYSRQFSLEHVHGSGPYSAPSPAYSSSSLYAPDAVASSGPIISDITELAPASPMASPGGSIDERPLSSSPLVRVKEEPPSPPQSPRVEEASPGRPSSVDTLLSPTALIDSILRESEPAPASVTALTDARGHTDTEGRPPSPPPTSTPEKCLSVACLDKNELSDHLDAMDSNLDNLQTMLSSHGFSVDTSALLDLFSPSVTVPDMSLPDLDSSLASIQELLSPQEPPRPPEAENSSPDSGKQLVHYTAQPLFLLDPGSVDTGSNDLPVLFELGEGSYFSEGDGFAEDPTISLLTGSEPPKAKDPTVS
# Sequence of ELF4 (Q99607 whole entry): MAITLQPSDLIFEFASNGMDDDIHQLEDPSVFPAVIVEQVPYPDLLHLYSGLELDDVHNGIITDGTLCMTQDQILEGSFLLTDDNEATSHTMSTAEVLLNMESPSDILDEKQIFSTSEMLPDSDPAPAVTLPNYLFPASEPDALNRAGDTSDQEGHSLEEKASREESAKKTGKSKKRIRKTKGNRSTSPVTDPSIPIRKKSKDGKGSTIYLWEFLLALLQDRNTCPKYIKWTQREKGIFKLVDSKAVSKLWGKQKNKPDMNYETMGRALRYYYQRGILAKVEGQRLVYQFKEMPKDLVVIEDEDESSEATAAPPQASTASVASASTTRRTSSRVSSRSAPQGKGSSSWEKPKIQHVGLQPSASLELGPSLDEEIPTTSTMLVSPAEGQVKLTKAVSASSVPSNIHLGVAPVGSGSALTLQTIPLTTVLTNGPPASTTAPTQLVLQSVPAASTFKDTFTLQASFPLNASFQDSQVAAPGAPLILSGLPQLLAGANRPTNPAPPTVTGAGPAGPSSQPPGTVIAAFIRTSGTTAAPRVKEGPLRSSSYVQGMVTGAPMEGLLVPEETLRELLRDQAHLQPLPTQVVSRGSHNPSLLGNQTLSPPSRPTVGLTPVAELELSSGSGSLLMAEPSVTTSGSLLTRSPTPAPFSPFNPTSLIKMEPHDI
sequence,measurement,setting,value
AAGTAA,binding signal,FEV,"1.24 fold enrichment (6-mer frequency, TF over GST control)"
same,binding signal,ETV5,"1.32 fold enrichment (6-mer frequency, TF over GST control)"
same,binding signal,HSF1,"1.24 fold enrichment (6-mer frequency, TF over GST control)"
same,binding signal,SPIC,"1.35 fold enrichment (6-mer frequency, TF over GST control)"
same,binding signal,ELF4,"1.27 fold enrichment (6-mer frequency, TF over GST control)"
same,binding signal,ELK4,"1.19 fold enrichment (6-mer frequency, TF over GST control)"
same,binding signal,ETV2,"1.38 fold enrichment (6-mer frequency, TF over GST control)"
same,binding signal,ELF3,"1.42 fold enrichment (6-mer frequency, TF over GST control)"
same,binding signal,CRX,"1.39 fold enrichment (6-mer frequency, TF over GST control)"
same,binding signal,ETV1,"1.31 fold enrichment (6-mer frequency, TF over GST control)"
